# Hit rate of the full screen: of about 310,000 compounds, about 14,000 (4.5%) showed an effect of 50% or more. Effects have a minus sign here. The list comes from a sample in which strong results are over-represented; it also holds similar structures and randomly drawn compounds.
# Molecular target: human ether-à-go-go-related gene (hERG) potassium channel (human, UniProt Q12809)
# Assay: primary screen, population patch clamp on CHO cells stably expressing hERG; higher = less effect of the substance
# 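Also: peak tail current of the secondary pulse compared with the same well before compound.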
# human ether-à-go-go-related gene (hERG) potassium channel, sequence (Q12809 whole entry, looked up): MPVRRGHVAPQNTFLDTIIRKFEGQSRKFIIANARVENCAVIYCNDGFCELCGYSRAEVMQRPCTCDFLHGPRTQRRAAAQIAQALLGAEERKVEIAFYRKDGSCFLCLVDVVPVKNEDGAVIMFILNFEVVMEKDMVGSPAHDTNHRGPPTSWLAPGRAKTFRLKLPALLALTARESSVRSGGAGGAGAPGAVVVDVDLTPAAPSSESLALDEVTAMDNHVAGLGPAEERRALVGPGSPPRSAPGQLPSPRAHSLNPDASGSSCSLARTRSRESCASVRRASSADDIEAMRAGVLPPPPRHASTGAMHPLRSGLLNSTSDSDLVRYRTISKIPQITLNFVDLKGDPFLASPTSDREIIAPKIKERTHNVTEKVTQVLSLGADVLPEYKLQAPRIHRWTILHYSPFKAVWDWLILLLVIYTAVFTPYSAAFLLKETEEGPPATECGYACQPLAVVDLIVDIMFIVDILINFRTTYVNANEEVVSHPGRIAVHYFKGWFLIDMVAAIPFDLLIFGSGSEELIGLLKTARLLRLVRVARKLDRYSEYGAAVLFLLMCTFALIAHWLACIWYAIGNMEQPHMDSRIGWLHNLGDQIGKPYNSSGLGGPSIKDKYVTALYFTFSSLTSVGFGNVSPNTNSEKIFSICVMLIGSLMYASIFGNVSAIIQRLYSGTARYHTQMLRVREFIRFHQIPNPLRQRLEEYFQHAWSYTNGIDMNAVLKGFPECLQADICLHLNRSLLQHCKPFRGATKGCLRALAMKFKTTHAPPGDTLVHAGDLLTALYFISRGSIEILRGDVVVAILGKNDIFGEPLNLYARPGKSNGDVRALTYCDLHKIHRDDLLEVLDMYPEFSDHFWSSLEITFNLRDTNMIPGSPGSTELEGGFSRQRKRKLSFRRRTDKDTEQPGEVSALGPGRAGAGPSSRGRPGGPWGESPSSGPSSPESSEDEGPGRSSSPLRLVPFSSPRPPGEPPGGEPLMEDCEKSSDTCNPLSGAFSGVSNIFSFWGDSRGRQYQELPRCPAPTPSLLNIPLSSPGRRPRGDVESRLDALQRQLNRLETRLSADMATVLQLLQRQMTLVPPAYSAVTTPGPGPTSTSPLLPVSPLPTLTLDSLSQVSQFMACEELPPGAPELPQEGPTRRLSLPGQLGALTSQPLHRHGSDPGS
row,Compound,"hERG current change (%, negative = inhibition) at 10uM [%]"
1,O=C(CSc1nc2ccccc2c(=O)n1CCC(=O)N1CCN(c2ccccc2)CC1)NCC1CCCO1 (stereo not drawn),-45.6
2,Cn1c2ccccc2c(=O)c2ccc(F)cc21,0.557
3,O=C(COc1ccc([N+](=O)[O-])cc1)N(Cc1cccs1)C1CCS(=O)(=O)C1 (stereo not drawn),-52.3
4,c1ccc2[nH]c(CN3CCCCC3)nc2c1,1.41
5,CN1CCN(Cc2cc(C(C)(C)C)c(O)c(C(C)(C)C)c2)CC1,-15.1
6,O=C(CSc1ncccn1)Nc1ccccc1,3.55
7,Cc1cccn2c(=O)c3cc(C(=O)N(C)C)n(C)c3nc12,2.7
8,C/C=C/c1ccc(OCCCCN2C(=O)NC(C)(C)C2=O)c(OC)c1,-7.09
9,CCSc1nnc(SCC(=O)N2CCN(C(=O)c3ccco3)CC2)s1,-33.4
10,C=CCc1ccccc1OCC(O)CNC(C)C.Cl (stereo not drawn),-33.3
11,O=C(NCc1ccco1)C1CCCN(S(=O)(=O)c2cccc3cccnc23)C1 (stereo not drawn),0.148
12,COCCCn1c(SCC(=O)NCc2ccccc2)nc2ccccc2c1=O,-48.6
13,CN(C)c1nccc(N(Cc2ccccc2)Cc2ccccc2)c1C#N,-58.3
14,CCN(CC)c1nc(N2CCOCC2)nc2ccccc12.Cl,-48.3
15,COc1ccc(C(c2nnnn2C2CCCC2)N2CCN(C3CCCC3)CC2)cc1OC.Cl (stereo not drawn),-22.7
16,CCCCNC(=O)N1CCCC(N(C)CCc2ccc(OC)c(OC)c2)C1 (stereo not drawn),-67.8
17,CC(=O)Nc1ccc(NC(=O)CN(C)S(=O)(=O)c2ccc3nc(C)sc3c2)cc1,25.7
18,COc1cccc(CNC(=O)Cc2ccc(Br)cc2)c1,5.59
19,CCN1CCN(CC(O)COC(c2ccccc2)c2ccccc2)CC1 (stereo not drawn),-17.1
20,CCOC(=O)C1=C(C)NC(=O)NC1c1cc2c(cc1Br)OCO2 (stereo not drawn),6.32
21,Cc1ccc2[nH]c3c(c2c1)CN(C(=O)CN1CCN(C(=O)c2ccco2)CC1)CC3,-5.97
22,COc1ccc(C(=O)NCc2ccon2)cc1OC1CCN(C(C)C)CC1,-45.6
23,CCCCN(CCCNC(=O)Cn1nc(CC)n2c(cc3sc(C)cc32)c1=O)Cc1ccccc1,-47.1
24,CC(=O)c1ccc(NC(=O)C(C)NCc2ccccc2Cl)cc1 (stereo not drawn),-0.834
25,CCOCCCn1c(SCC(=O)Nc2cccc(OC)c2)nc2ccccc2c1=O,-58.4
26,O=C(CCc1c[nH]c2ccccc12)NC1CC1,14.1
27,CCC(C)(C)n1nnnc1C(c1cc2ccc(OC)cc2[nH]c1=O)N1CCCCC1 (stereo not drawn),-26.3

row,Compound,"hERG current change (%, negative = inhibition) at 10uM [%]"
1,O=C(COC(=O)CNC(=O)c1ccc([N+](=O)[O-])o1)Nc1ncc(Cl)cc1Cl,-54.9
2,Cc1ccsc1/C=N/NC(=O)CN1CCN(S(=O)(=O)c2ccc(Br)cc2)CC1,-41.7
3,CN1CCN(c2nc3c(c(=O)[nH]c(=O)n3C)n2Cc2ccccc2)CC1,-25.4
4,Fc1ccc(NC(=S)N/N=C/c2ccc(F)c(F)c2)c(F)c1,13
5,O=S(=O)(O)c1ccc(N=NNc2ccc(Br)cc2)cc1,30.7
6,CCCc1nc2ccccc2c(=O)n1-c1ccc(C(=O)OCC)cc1,13.5
7,COc1ccc(-n2c(C)c(C)c3c(NCCN(C)C)ncnc32)cc1,-32.4
8,COC(=O)c1ccc2c(=O)n(CCCCCC(=O)NCc3ccc4c(c3)OCO4)c(=O)[nH]c2c1,-31.7
9,COc1cccc(CC(=O)OCC(=O)NC2(C#N)CCCCC2)c1,16.5
10,OCC1CCCN(C(=S)NCCc2ccccc2)C1 (stereo not drawn),0.885
11,CC(=O)Nc1ccc(/C(C)=N/NC(=O)CN(c2ccccc2Br)S(C)(=O)=O)cc1,-4.13
12,O=C(COc1cccc(F)c1)NNC(=O)Cc1ccc(S(=O)(=O)N2CCOCC2)s1,-11.9
13,CCN(CC)S(=O)(=O)c1ccc(OC(C)C)nc1,-1.16
14,Cc1cc(NCc2ccccn2)ccc1Br,-16.5
15,O=C(Nc1ccnn1C1CCN(Cc2ccccc2)CC1)C1CCCC1,-36.7
16,Cc1ncc(CN2CCC(CO)(Cc3ccccc3)CC2)s1,-7
17,CSc1nc(NCCCO)c2c3c(sc2n1)CN(C)CC3,-47.4
18,CCC(=O)NC(NC(=S)Nc1ccc(S(N)(=O)=O)cc1)C(Cl)(Cl)Cl (stereo not drawn),-1.3
19,CC1CCN(CC(=O)Nc2cccc(C(=O)Nc3cccc(C(F)(F)F)c3)c2)CC1,-37.3
20,COc1ccc(/C=C(\NC(=O)c2ccc(C)cc2)C(=O)NCCN2CCOCC2)cc1,-64.6
21,O=C(C1CC1)N1CCC(c2nc(-c3ccc(S(=O)(=O)N4CCCC4)cc3)no2)CC1,-13
22,CN1CCN(c2ccc([N+](=O)[O-])cc2C(=O)Nc2ccccc2)CC1,-71.1
23,CCCc1noc2c1/C(=N\O)CC(CC(C)SCC)C2 (stereo not drawn),-11.1
24,CC1(C)Cc2c(C#N)c(NCCCO)nc(-c3ccccc3)c2CO1,-56
25,COc1cc(OC)cc(C(=O)N[C@H](C(=O)NCc2ccccc2)C(C)C)c1,7.08
26,Cc1cc2c(cc1C)C(=O)NC(C)(C)C2,8.73
27,O=C(CN1C(=O)NC(CCc2ccccc2)C1=O)NC1CC1 (stereo not drawn),18.8
